TWEAK Fn14 block – inhibitors of TWEAK-Fn14 signaling, primary screen, luciferase reporter cells, uHTS; inhibition, % at 10 µM; hit rate 2% among 360,000; TWEAK-stimulated Fn14 reporter cells, luciferase luminescence, 8 h; in the data active means inhibition above about 50%
Peg3 prom inh – Peg3 promoter-driven luciferase inhibitors, primary screen, cell-based, HeLa, luciferase luminescence; inhibition, % at 20 µM; HeLa PEG-Prom luciferase reporter, overnight; hit rate 1.7% among 360,000; AID 588405, 2011;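 active means inhibition of at least 50% at 20 µM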
TROY signal inh – inhibitors of TROY-driven NF-kB signaling, primary screen, Q293 LMP1-TROYcd cells, NF-kB luciferase, uHTS. Q293 LMP1-TROYcd NF-kB luciferase reporter, 4 h. inhibition, % at 10 µM. hit rate 0.98% among 360,000. AID 1347056, 2019;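 active means compounds whose plate-normalised and pattern-corrected inhibition of the luciferase reporter signal at the single screening dose is 50% or more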
KKLEB tox – cytotoxicity in KKLEB CF airway cells, primary screen, cytotoxicity control for CF NF-kB inhibitor project, cell-based, uHTS, fluorescence assay plates; KKLEB CF airway cells viability, ATPlite luminescence, overnight; stronger effect = lower value; cells stimulated with P. aeruginosa culture filtrate; activity change (cytotoxicity), % at 5 µM; hit rate 0.36% among 360,000; AID 602141, 2011;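 active means corrected activity change at or below -50% at 5 µM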
HIF-2a block – HIF-2a reporter inhibitors, primary screen, luminescence, 786-0 RCC cells; AID 624352, 2012; inhibition, % at 18.8 µM; 786-0 RCC cells HIF-2a reporter, luciferase luminescence, overnight; hit rate 0.72% among 360,000;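 active means inhibition of the luminescence signal of 40% or more relative to plate controls, in a single-dose primary screen at 18.75 µM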
CF NFkB block – inhibitors of PAF-induced NF-kB signaling, primary screen, cell-based, GFP fluorescence, uHTS. KKLEB NF-kB-GFP reporter, GFP fluorescence overnight. inhibition, % at 5 µM. hit rate 0.86% among 360,000. AID 588850, 2011;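 active means at least 50% inhibition at 5 µM, scaled per plate between neutral and stimulator controls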;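 further: PAF is a Pseudomonas aeruginosa culture filtrate used as stimulus; plate controls were PAF-stimulated DMSO wells for no effect and unstimulated DMSO wells for full effect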
Starred values were filed as active, the others as inactive; . = no result shown. An excerpt weighted towards active compounds, which were near 4% of everything screened.

SMILES	TWEAK Fn14 block	Peg3 prom inh	TROY signal inh	KKLEB tox	HIF-2a block	CF NFkB block
CCCCn1c2c(c(=N)c3c1CCC3)CCC2	25	17	18	3	6	7
COc1cc(SC#N)ccc1N=Cc1c(C)[nH]n(-c2ccc(Cl)cc2)c1=O	-42	56*	-26	9	12	-13
O=C1NC[C@H](CCCCN2C[C@H](Cc3ccc(O)cc3)N(Cc3ccccc3)C(=O)C2=O)N(CCc2ccc(O)cc2)C1=O	-6	.	-6	.	7	.
O=[N+]([O-])c1cccnc1N1CCN(Cc2ccc3c(c2)OCO3)CC1	-5	-47	5	0	-19	4
CCc1nnc(NC(=O)c2nc(Cl)ccc2Cl)s1	-6	9	-23	8	-11	0
COc1ccc(CNC(=O)c2sc(=O)n(Cc3ccc(C)cc3)c2C)cc1	9	8	12	2	6	-3
Cc1cccc(C)c1NC(=O)Nc1nnc([C@H]2C[C@H](O)[C@@H](CO)O2)s1	-4	3	-25	-12	14	28
CCC(C)Nc1nc(-c2cccc(OC)c2O)nc2ccccc12 (configuration not stated)	64*	54*	60*	9	-27	-3
Cc1ccccc1Cn1c(C)c(C(=O)N(C)Cc2ccc(F)cc2)sc1=O	1	9	-4	-27	-18	12
CCN1C(=O)/C(=C/c2nc3ccccc3c(=O)n2-c2ccccc2)c2ccccc21	58*	35	27	3	23	-5
Cn1cc(Br)c(C(=O)Nc2sc3c(c2C#N)CCC3)n1	-27	-98	-50	8	-128	-8
Cc1cc(Cl)c(C)c(S(=O)(=O)Oc2ccccc2NC(=O)CCC(=O)O)c1Cl	-13	7	-14	-1	3	5
CCN(C(=O)COC(=O)c1ccc2c(c1)OCO2)c1ccc(F)cc1	4	1	-3	-6	10	-4
O=C(Nc1nc(-c2nc3ccccc3s2)cs1)c1ccc(S(=O)(=O)N2CCOCC2)cc1	78*	-123	64*	-49	-285	55*
CCOc1ccc(S(=O)(=O)N2CCCCC2)cc1NC(=O)Cc1ccccc1	30	7	51*	3	-8	13
COC(=O)c1ccc2nc(NC(=O)C(C)(C)C)sc2c1	96*	8	81*	-50*	39	3
O=C1/C(=C/c2ccccn2)COc2ccccc21	9	-2	-1	16	-14	-37
Cc1cc(C(=O)CCl)c(C)n1-c1ccon1	0	53*	-3	9	-1	58*
CCCCCCCCNS(=O)(=O)CCNCc1ccccc1	-3	7	7	-19	14	23
CCCCn1c(N)c(-c2nc3ccccc3s2)c2c([N+](=O)[O-])nn(CC)c(=O)c21	-27	20	8	-55*	1	45
COc1ccc(N=C2SC(CC(=O)Nc3cccc(Cl)c3)C(=O)N2Cc2ccco2)cc1 (configuration not stated)	53*	35	9	-17	9	1
Cc1cccc(N2CCN(C(=O)CCCn3c(=S)[nH]c4cc5c(cc4c3=O)OCO5)CC2)c1C	36	9	12	-3	4	14
O=C(N/N=C/c1cc(Br)cc(Br)c1O)c1cccc(S(=O)(=O)N2CCOCC2)c1	4	55*	24	-8	10	40
CC(=O)CCc1ccc(OCC(O)CNCCOc2ccc(C)cc2)cc1 (configuration not stated)	12	8	-5	3	1	9
Cc1ccc([C@H]2C[C@H](O)[C@@H](n3cc(COC(=O)c4ccccc4)nn3)CN2C(=O)c2cccs2)cc1	4	7	3	5	6	2
SMILES	TWEAK Fn14 block	Peg3 prom inh	TROY signal inh	KKLEB tox	HIF-2a block	CF NFkB block
CCN1/C(=C/C(C)=C/c2sc3ccccc3[n+]2CC)Sc2ccccc21	82*	104*	33	-43	95*	6
COc1ccc2nc3cc(Cl)ccc3c(C#N)c2c1	-24	-15	-44	10	-41	-27
CCc1nnc(NC(=O)c2cc([N+](=O)[O-])ccc2N2CCOCC2)s1	0	4	-7	0	14	-2
COc1ccc(C(=O)Nc2ccccc2C(=O)NC2CC2)c(OC)c1OC	2	-2	2	6	-6	6
COc1ccc(F)cc1-c1cc(NC=O)c2ncc(-c3cc(OC)c(OC)c(OC)c3)n2c1	74*	46	47	4	-52	26
CC1CCCN(C(=O)c2cn(-c3ccccc3)nc2-c2cccnc2)C1 (configuration not stated)	-7	19	0	4	2	6
O=[N+]([O-])c1ccc2c(c1)/C(=N\O)c1ccccc1-2	4	-36	-8	20	-38	-51
CCOc1ccc(CN2CCN(Cc3ccsc3)C(CCO)C2)cc1CO (configuration not stated)	89*	7	4	-15	16	11
CC(=O)Oc1cc2c3c(c1)/C(=C1/SC(=S)NC1=O)C(=O)N3C(C)(C)C=C2C	41	-40	50*	11	-22	52*
NC(=S)NN=Cc1nccc2c(C(F)(F)F)cccc12	12	19	13	-38	-145	70*
N#CCCn1ccc(NC(=O)c2ccc(Cl)cc2)n1	67*	-23	.	20	-55	-4
Cc1[nH]nc2c(=S)[nH]c(=O)[nH]c12	4	-14	-9	-4	16	-2
CCOc1ccc(NC(=O)/C(C#N)=C/c2cn(CC(=O)O)c3ccccc23)cc1	92*	3	-3	-3	15	2
COc1cccc(N2CCN(c3ncnc4c3cnn4-c3ccc(C)cc3C)CC2)c1	106*	102*	80*	-83*	-122	80*
CC(C)N1CCC2(CC1)N=C(c1ccc3c(c1)OCO3)CC(c1cc(Cl)ccc1O)N2 (configuration not stated)	51*	101*	4	-31	-128	27
COc1cccc(NC(=O)CN(C)C(=O)c2ccc3c(c2)S(=O)(=O)N=C2CCCCCN23)c1	9	2	3	9	-9	-18
O=C(CSc1nnc(-c2ccccc2)n1-c1ccc(Cl)cc1)N/N=C/c1ccccc1C(=O)O	-11	-1	10	-8	11	7
COc1ccc(N=[N+]([O-])c2ccc(OC)cc2)cc1	62*	-181	-6	-16	-82	-18

High-throughput results (PubChem)
